# TRHR PAM: allosterically enhances the human TRH receptor. P34981. TRHR cells, fluo-8 calcium fluorescence, EC20 TRH enhancement. enhancement, % at 2 µM. actives 0.66% (n = 360,000); in the data active = enhancement above about 30%; note: 0% is about no effect
#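 Enhancer read-out: after compound pinning and an initial kinetic agonist-mode read, an EC20 of TRH (10 nM final) was injected and fluo-8 calcium signal (Ex 480/Em 530) followed at 1 s/cycle for 100 cycles in TRHR-expressing cells.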
# TRHR ag: agonists of human TRH receptor; P34981; TRHR cells, calcium flux fluo-8, FDSS agonist mode; activation, % at 2 µM; actives 0.18% (n = 360,000); note: 0% is about no effect
#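 Fluo-8-loaded TRHR cells; 10 s baseline, compound added, kinetic Ca2+ fluorescence read 1/s, agonist mode.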
# D1 ag: activates the human D1 dopamine receptor. HEK293 T-REx D1 cells, calcium flux, agonist mode. AID 504660. P21728. actives 1% (n = 360,000). activation, % at 2 µM; note: 0% is about no effect
# Target sequence (P21728 whole entry, looked up): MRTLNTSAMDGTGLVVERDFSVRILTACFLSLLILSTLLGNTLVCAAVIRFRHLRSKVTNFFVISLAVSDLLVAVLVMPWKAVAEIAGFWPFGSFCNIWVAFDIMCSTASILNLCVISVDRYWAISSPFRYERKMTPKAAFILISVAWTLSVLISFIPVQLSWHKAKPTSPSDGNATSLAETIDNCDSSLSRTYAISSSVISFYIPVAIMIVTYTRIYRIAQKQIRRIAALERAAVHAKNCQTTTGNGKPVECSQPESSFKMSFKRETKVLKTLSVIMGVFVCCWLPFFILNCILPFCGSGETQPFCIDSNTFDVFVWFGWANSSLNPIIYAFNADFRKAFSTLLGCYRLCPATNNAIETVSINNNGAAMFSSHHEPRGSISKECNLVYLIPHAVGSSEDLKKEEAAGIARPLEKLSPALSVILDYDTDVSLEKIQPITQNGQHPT
#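 Agonism was scored from calcium flux recorded over 180 s (1 read/s) after pintool compound addition, following a 10-cycle baseline. Cells were inducible force-coupled HEK293 TREx D1, plated overnight at 30 C and loaded with no-wash calcium dye.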
# D1 antag: blocks dopamine activation of the human D1 receptor; HEK293 TREx D1 cells, calcium flux, dopamine EC80; active compounds read low; actives 3.2% (n = 360,000); activity change, negative = inhibition, % at 10 µM; P21728; AID 504652; in the data active = activity change below about -30%; note: % is set by controls: 0 for no effect and ±100 for the full control effect
#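 Kinetic fluorescence of a calcium dye serves as the read-out. D1-expressing Hek293 Trex cells, induced overnight at 30 C, are exposed to compound for 180 s before an EC80 dopamine addition, then read 180 s further.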
# D1 PAM: human D1 dopamine receptor positive modulation. P21728. actives 0.036% (n = 360,000). HEK293 TREx D1 cells, calcium flux, dopamine EC20 potentiation. potentiation, % at 10 µM; in the data active = potentiation above about 30%; note: 0% is about no effect
# An asterisk follows results filed as active. The list is not random: actives were taken first. Their share in the collection is about 4.7%. Cut-off read from the data, not from the text of the source, unless noted: active = activation above about 30%; inactive = the rest.
SMILES,TRHR PAM,TRHR ag,D1 ag,D1 antag,D1 PAM
Cc1nc2ccccc2n1CCOc1ccc([N+](=O)[O-])cc1,-3,1,2,-40*,-10
C[C@H]1O[C@H](O[C@H]2[C@H](O[C@@H]3CC[C@@]4(C)C(CC[C@]5(C)C4CC=C4[C@@H]6CC(C)(C)CC[C@]6(C(=O)O[C@@H]6O[C@H](CO)[C@@H](O)[C@H](O)[C@H]6O)CC[C@]45C)C3(C)C)O[C@H](C(=O)O)[C@@H](O)[C@@H]2O)[C@@H](O)[C@@H](O)[C@@H]1O (stereo not given in full),-4,0,6,30,1
CCSc1nnc2c(n1)OC(c1ccc(OC)c(OC)c1)N(C(C)=O)c1ccccc1-2 (stereo not given),7,-1,-2,-30*,2
COc1ccc(NC(=O)CSc2nc(-c3ccco3)cc(C(F)(F)F)n2)cc1OC,-3,-1,12,-30*,-2
COc1ccc2c(c1OC)CN1CCc3cc4c(cc3[C@@H]1[C@@H]2O)OCO4,-4,0,-2,-66*,-12
Cc1ccc(NC(=O)Cn2nc(-c3ccccc3)nc(Cc3ccc(Cl)cc3)c2=O)cc1,-1,0,4,-5,-1
Cc1nn(CCCC(=O)NCc2ccccc2)c(=O)c2cc3sccc3n12,2,0,-2,-32*,1
Cc1ccc(CSC2=Nc3ccccc3C3=NC(CCC(=O)N4CCN(c5ccccc5)CC4)C(=O)N23)cc1 (stereo not given),0,0,1,-13,-2
Cc1cccc(C(=O)NC(=S)Nc2ccc(S(=O)(=O)N3CCN(C)CC3)cc2)c1,3,0,6,-28,-21
C/C(=N\NC(=O)C1CC1(c1ccccc1)c1ccccc1)c1cccc([N+](=O)[O-])c1 (stereo not given),-1,1,1,-77*,-5
O=C(NCc1ccco1)c1ccc2ccccc2c1,3,-1,1,-9,1
CCN1CCN(c2nc3c(C)cccn3c(=O)c2/C=C(\C#N)C(=O)NCCOC)CC1,-5,30*,15,-1,-8
CCOC(=O)CSC1=Nc2ccccc2C2=NC(CCC(=O)NCc3ccccc3)C(=O)N12 (stereo not given),0,0,1,-2,0
CCOC(=O)c1ccc(NC(=O)Nc2ccc(F)cc2)cc1,2,2,21,-29,-6
COc1ccc(Cn2cc3c(-c4ccc(F)cc4)nnc-3c3cc(OC)c(OC)cc32)cc1,20,0,20,65,2
CCN(CC)C(=O)c1sc2c(c1C)c(=O)n(Cc1ccccc1)c(=O)n2CC(=O)Nc1ccc(OC)cc1,-9,6,6,-35*,1
CC(C)C(=O)Nc1cccc(-c2csc(-c3ccccc3)n2)c1,4,-2,1,22,-16
CCS(=O)(=O)CCn1c([N+](=O)[O-])cnc1C,37*,0,0,-18,2
Cc1ccc(NC(=O)c2ccc(CNS(=O)(=O)c3ccc4c(c3)C(C)(C)C(=O)N4C)cc2)cc1C,0,0,0,-3,2
CCN(CC)c1ccc(/C=C(\C#N)C(=O)c2ccc(Br)cc2)cc1,7,109*,259*,-48*,-10
O=C(CN1CCN(S(=O)(=O)N2CCOCC2)CC1)Nc1ccc(Cl)c(Cl)c1,-6,1,14,-49*,-8
Cc1cccc(N2CCN(C(=O)c3ccc4nc[nH]c4c3)CC2)c1C,2,-1,20,-46*,-7
CC(C)CSC1=NSC2=NC(=O)/C(=C\c3coc4ccccc4c3=O)C(=N)N12,-3,51*,240*,-22,-9
Cc1cc2cc(CCNS(=O)(=O)c3ccc(Br)cc3)c(=O)[nH]c2cc1C,3,0,0,19,0
Cc1ccc(CSc2ncc(Cl)c(C(=O)Nc3nnc(C)s3)n2)cc1,-2,0,-1,-15,-1
SMILES,TRHR PAM,TRHR ag,D1 ag,D1 antag,D1 PAM
Cc1ccc(O)c(-c2cc(C(F)(F)C(F)F)[nH]n2)c1,0,-1,164*,-10,14
COc1ccc(-c2cc(C(=O)N3CC4(C)CC3CC(C)(C)C4)no2)cc1 (stereo not given),2,1,1,-33*,-7
COc1cccc(C2CC(=O)Nc3c2c(=O)nc2c(C)cccn32)c1 (stereo not given),-2,1,0,15,-3
COc1cc(C(=S)N2CCN(c3cccc(Cl)c3)CC2)ccc1O,2,-1,4,-31*,-3
Cc1cccc(CNC(=O)c2cnc3sc(N4CCOCC4)nn3c2=O)c1,30,-1,1,16,-6
COc1ccc(CC(=O)N/N=C(\C)c2cccnc2)cc1,0,0,2,5,-2
CC(=O)c1ccc(N=C2NC(=O)C(CO)(CO)S2)cc1,-7,1,2,0,-1
COc1cc(CNC2CCCC2)cc(Cl)c1OCc1ccc(F)cc1,-6,3,32*,4,-6
CC(C)(C)c1ccc(C(=O)CCC(=O)OCC(=O)NCCc2ccc(S(N)(=O)=O)cc2)cc1,4,0,5,-34*,-4
Cc1cccc(NC(=O)Cn2c(=O)n(Cc3ccccc3)c(=O)c3sc4ccccc4c32)c1,5,-1,-1,-19,1
COc1ccccc1N1CCN(S(=O)(=O)CCNC(=O)Cc2ccc(Cl)cc2)CC1,-4,-1,3,-24,0
Cc1ccccc1-c1noc(-c2ccccc2C(=O)NCC2CCCO2)n1 (stereo not given),-7,0,0,-30*,-1
Cc1cccc(-n2ncc3c(Nc4ccc(Oc5ccc(Cl)cc5)cc4)ncnc32)c1,1,0,4,-5,-1
O=C(N/N=C/c1cc2c3c(c1O)CCCN3CCC2)c1ccccc1O,19,6,31*,-13,-6
COc1ccnc(Oc2ccccc2)c1C#N,-6,-1,1,5,-3
COc1ccccc1NS(=O)(=O)c1ccc(NC(=O)N2CCCCC2)cc1,5,0,4,-46*,-9
O=C(CSCc1ccccc1)N/N=C/c1cc2c(cc1Br)OCO2,-12,-2,9,-12,4
CCc1cc2c(cc3c(=O)n(CC(=O)NC4CCCCC4)nc(CC)n32)s1,1,0,0,-4,2
COc1cc(NC(=O)Cc2cccs2)c(C(=O)O)cc1OC,-4,0,2,-32*,-3
Cc1cccc(C(=O)Nc2c(C(=O)N3CCN(c4ccc(F)cc4)CC3)oc3ccccc23)c1,-10,6,2,12,-4
O=C(CNC(=O)c1ccc(S(=O)(=O)N2CCCC2)cc1)N/N=C/c1ccccc1Cl,1,-1,2,-1,-6
COc1ccccc1CNc1nc(-c2ccco2)nn1C(=O)c1cc(OC)c(OC)c(OC)c1,4,-1,5,1,0
COc1cccc(CNC(=O)c2ccc(CN3CC(=O)N4CCCCC4C3=O)cc2)c1 (stereo not given),14,-1,0,-1,-2
